# RXFP1 ag: qHTS Assay for Agonists of the Relaxin Receptor RXFP1. Relaxin receptor 1 (Homo sapiens), Q9HBX9. HEK293T-RXFP1 cAMP TR-FRET, 30 min; response scale: percent of porcine relaxin response, buffer zero. Potency, µM (highest dose often 57.5 µM), for the others: top-dose activation, hits mostly activators. 370,000 compounds, 0.3% hits. AID 2676, 2010; active = well fitted activation curve with a large enough effect; inconclusive = small, poorly fitted or top-dose-only effect; also: potency is read from the fitted curve at half-maximal effect; % is scaled to controls: 0 for no effect and ±100 for the full control effect; nearly all actives have a fitted effect of over 60% in size
# Target sequence (Q9HBX9 whole entry, looked up): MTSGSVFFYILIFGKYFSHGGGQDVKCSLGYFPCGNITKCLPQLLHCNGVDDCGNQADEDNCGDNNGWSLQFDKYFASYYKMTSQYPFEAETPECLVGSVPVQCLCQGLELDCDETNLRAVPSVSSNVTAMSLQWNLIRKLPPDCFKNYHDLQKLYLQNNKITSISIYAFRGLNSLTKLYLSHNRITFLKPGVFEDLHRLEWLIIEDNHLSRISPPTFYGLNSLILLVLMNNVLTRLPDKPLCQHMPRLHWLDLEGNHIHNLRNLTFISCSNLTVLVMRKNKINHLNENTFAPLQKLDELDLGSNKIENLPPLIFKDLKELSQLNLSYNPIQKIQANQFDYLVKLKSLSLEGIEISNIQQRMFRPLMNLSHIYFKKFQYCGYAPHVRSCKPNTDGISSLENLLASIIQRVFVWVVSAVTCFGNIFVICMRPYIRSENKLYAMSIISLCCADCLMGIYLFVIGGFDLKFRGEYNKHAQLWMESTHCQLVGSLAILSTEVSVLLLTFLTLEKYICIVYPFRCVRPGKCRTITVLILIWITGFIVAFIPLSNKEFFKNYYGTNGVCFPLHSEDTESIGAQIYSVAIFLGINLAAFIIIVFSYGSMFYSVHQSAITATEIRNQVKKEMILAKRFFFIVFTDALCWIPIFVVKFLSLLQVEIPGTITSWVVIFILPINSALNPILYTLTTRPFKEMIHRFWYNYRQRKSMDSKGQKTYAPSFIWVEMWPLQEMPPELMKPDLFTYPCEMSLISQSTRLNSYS
#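 HEK293 cells stably expressing RXFP1, treated 30 min at 37C with compounds plus PDE4 inhibitor Ro 20174; cAMP measured by HTRF TR-FRET. Normalized to buffer and 29 nM porcine relaxin; EC50 by Hill fit.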
# pAkt inh: HTS Assay for Inhibitors of Akt Phophorylation: Primary Screen; Neuro2A IGF-stimulated pAkt S473 HTRF, 20 min; active compounds read low; activity change, % for hits at 50 µM; 360,000 compounds, 0.32% hits; in the data active = activity change below about -80%; inconclusive = mostly about -51% to -80%; also: % is scaled to controls: 0 for no effect and ±100 for the full control effect
#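 Neuro2A cells (4,500/well, DMEM with 0.5% FBS) were treated with compound at a single 50 µM final concentration, stimulated with 6 nM IGF for 20 min at 37 °C, and lysed. Phospho-Akt Ser473 was read by HTRF as 665/615 ratio ×10^4.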
# RXFP1 antagonist: qHTS Assay for Antagonists of the Relaxin Receptor RXFP1 | Relaxin receptor 1 (Homo sapiens), Q9HBX9 | HEK293-RXFP1, relaxin-stimulated cAMP HTRF, 30 min; active compounds read low | activity change, negative = inhibition, % at 57.5 µM | 350,000 compounds, 0.59% hits | AID 1259400, 2018;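 active = activity change of -60% or lower, but not beyond a set lower limit; inconclusive = change between -60% and -40%, or beyond the set limit; inactive = change above -40%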; also: % is scaled to controls: 0 for no effect and ±100 for the full control effect
# gsp ag: qHTS for Agonist of gsp, the Etiologic Mutation Responsible for Fibrous Dysplasia/McCune-Albright Syndrome: qHTS; gsp mutant cells, cAMP HTRF, 30 min; Potency, µM (series often up to 76.9 µM), without a hit: at the highest dose activation (cAMP increase), usual class: activators; 340,000 compounds, 0.13% hits; AID 624287, 2012; active = well fitted activation curve with a large enough effect; inconclusive = small, poorly fitted or top-dose-only effect, or another doubt; inactive = no such curve, though single readings can be large or run the other way; cell line not stated here;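 also: phosphodiesterase inhibitor Ro 20-1724 added with compounds to block cAMP breakdown; potency is read from the fitted curve at half-maximal effect; nearly all actives have a fitted effect of over 60% in size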
#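 Cells in DMEM/10% FBS with G418 were pretreated with compounds in DMSO plus […] (300 uM stock) for 30 min at 37C. cAMP was measured by HTRF (cAMP-d2 plus anti-cAMP antibody-K) after 30 min at room temperature.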
# gsp antag: qHTS for Antagonists of gsp, the Etiologic Mutation Responsible for Fibrous Dysplasia/McCune-Albright Syndrome: qHTS; gsp-mutant cells, cAMP HTRF, 30 min; Potency, µM (titrated, usually from 76.9 µM), for the others: at the highest dose activity change, negative = inhibition, most hits filed as inhibitors; 340,000 compounds, 0.4% hits; calls by dose curve; cell line not stated here;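 also: intracellular cAMP measured with PDE inhibitor Ro 20-1724 present during compound exposure; potency is read from the fitted curve at half-maximal effect; % is scaled to controls: 0 for no effect and ±100 for the full control effect; nearly all actives have a fitted effect of over 65% in size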
#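 Cells, 2000/well, grown 16–24 h in DMEM 10% FBS with 0.5 mg/ml G418, then compounds plus […] (300 uM addition stock), 30 min at 37C. cAMP read by HTRF (cAMP-d2 and anti-cAMP antibody-K in lysis buffer) after 30 min RT.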
# * marks the source's active call; other numbers are inactive results; i = inactive; ? = inconclusive; / = no result given; [ ] = another dose, or the depositor's remark. Sampled rows, rich in hits. Any-hit rate of the full collection: about 1.2%.
SMILES,RXFP1 ag,pAkt inh,RXFP1 antagonist,gsp ag,gsp antag
OCCN1CCN(c2nc(-c3ccccc3)c3cc(Br)ccc3n2)CC1,8%,i,-70*,5%,6%
Cc1nc(SC2CCOC2=O)c2c(C)c(C)sc2n1 (stereo unspecified),?,i,-8,20µM*,1%
O=C(Nc1ccc(-n2cccc2)cc1)C1CC1,-1%,i,1,-2%[15.4 µM],11µM*
COc1ccc2cc1Oc1cc3c(cc1OC)CC[N+](C)(C)[C@H]3Cc1ccc(cc1)Oc1c(OC)c(OC)cc3c1[C@@H](C2)[N+](C)(C)CC3,/,/,10,/,/
CCOC(=O)c1ccc(NC(=O)COc2cc3oc(=O)c(CC(C)O)c(C)c3cc2Cl)cc1 (stereo unspecified),-2%,i,12,-2%,4%
c1ccn2c(SCc3ccc4c(c3)OCCO4)nnc2c1,0%,i,/,?,0%
Cc1ccc2oc(=O)c3cc(C(=O)N(Cc4ccccc4)C(C)C)sc3c2c1,1%,/,/,/,/
CN(C)c1ccc(-c2nc(-c3cccs3)c(-c3cccs3)[nH]2)cc1,12%,/,-1,/,/
CCc1ccc(OCC(=O)NNC(=O)c2cc(S(=O)(=O)N(C)C)ccc2N2CCCC2)cc1,-1%,i,-114*,4%[15.4 µM],-1%
NCC12CC3CC(C1)CC(CN)(C3)C2,1%,i,-13,-34%,5%
CCCC(=O)NNc1c2ccccc2nc2ccccc12,-1%,i,-15,-32%,-19%
O=C(NC1CCCCC1)c1ccc(Cn2c(SCc3cccc(F)c3)nc3cccnc32)cc1,1%,/,14,/,/
COc1cccc(NC(=O)C2CCCN2C(=O)Nc2ccccc2)c1 (stereo unspecified),1%,i,3,-3%[15.4 µM],8%
Cc1ccccc1OCCC(=O)OCC(=O)NCCNC(=O)COC(=O)CCOc1ccccc1C,-1%,i,-73*,5%[15.4 µM],-1%
CSc1nc(-c2ccc(Cl)cc2)nn1S(=O)(=O)c1ccc(Cl)cc1,1%,i,-3,-18%,4%
COc1cccc(C2/C(=C(\O)c3ccc4c(c3)OCCO4)C(=O)C(=O)N2CCCN2CCOCC2)c1OC (stereo unspecified),28%,i,17,8.9µM*,26%
C[C@H](NC(=O)NCc1ccc(F)cc1)C(=O)O,1%,i,0,-12%,14%
COc1ccc(Cn2c(-c3ccc(OC)c(O)c3)nc3ccccc32)cc1O,-1%,i,-72*,-5%,-25%
Cc1cc(Br)ccc1NC(=O)CCS(=O)(=O)c1cccc2nsnc12,-2%,/,/,/,/
CCC(C)NC(=O)C1CCN(C(=O)c2cc3sccc3n2Cc2ccc(Cl)cc2)CC1 (stereo unspecified),0%,/,-22,/,/
O=C(CSc1n[nH]c(=O)n1C1CC1)Nc1ccccc1,1%,i,-4,21%,4%
COc1cccc(/C=c2\s/c(=C\C(=O)C(C)(C)C)[nH]c2=O)c1,0%,i,-91*,3%[15.4 µM],-11%
CCCOc1ccc(CNC(=O)CCCN2C(=O)CSc3c2c(C)nn3-c2ccccc2)cc1,1%,/,/,/,/
CCN(CC)S(=O)(=O)c1cccc(C(=O)Nc2ccc(Cl)cn2)c1,3%,i,12,?,?
COc1ccccc1NCCC(=O)OCC(=O)NCc1ccco1,1%,-106%*,2,-3%,-2%
SMILES,RXFP1 ag,pAkt inh,RXFP1 antagonist,gsp ag,gsp antag
Cc1ccc(C(=O)NCCN(C)C)cc1C,3%,-107%*,5,1%,-2%
CCOc1ccc(NC(=O)CC2C(=O)OCCN2CC)cc1 (stereo unspecified),-3%,/,0,/,/
CCc1ccc(N(CC)C(=O)c2ccc3c(Cl)c4c(nc3c2)CCC4)cc1,2%,i,-76*,-33%,-29%
CCCN1C(=O)C2(c3ccccc31)c1c(oc3ccc(C)cc3c1=O)C(=O)N2CCOC (stereo unspecified),-1%,/,/,/,/
O=C(c1ccc(CS(=O)Cc2ccc(Cl)cc2)o1)N1CCN(c2ccc(F)cc2)CC1 (stereo unspecified),1%,i,-1,-23%,-3%
Cc1ccc(CN(Cc2cc3cc(C)ccc3[nH]c2=O)C(=O)N2CCOCC2)cc1,-2%,-106%*,6,0%,1%

# Compound activity deposited in PubChem by National Center for Advancing Translational Sciences (NCATS).
